# How the values were obtained:
# Test in all cases: DAPPL (digital affinity profiling via proximity ligation, sequencing); 10 mM Tris-HCl pH 7.5, 50 mM NaCl, 1 mM DTT, 4% glycerol, room temperature, 30 min; GST-TFs on glutathione beads, 16-mer random dsDNA library, 0.1% formaldehyde crosslink after washing; high values mean tight binding
# FEV = target: T1, FEV (Homo sapiens, UniProt Q99581 1-238); conditions: protein: recombinant; tags: N-terminal GST; dsDNA, one strand shown
# T1 sequence: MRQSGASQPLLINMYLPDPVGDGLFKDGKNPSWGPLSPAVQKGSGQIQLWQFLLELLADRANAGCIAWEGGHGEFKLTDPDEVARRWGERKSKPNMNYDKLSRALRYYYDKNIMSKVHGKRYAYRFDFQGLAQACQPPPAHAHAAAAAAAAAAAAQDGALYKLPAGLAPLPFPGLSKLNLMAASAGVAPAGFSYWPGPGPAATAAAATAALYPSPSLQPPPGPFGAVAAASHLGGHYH
# Procedure, shortened: (§1)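 Human transcription factors were made in yeast as GST fusions, captured on glutathione beads and barcoded with DNA. With a tag-only sample included, the pool was incubated with 200 nmole of a random double-stranded 16-mer DNA library in Tris/NaCl/DTT/glycerol buffer at room temperature for 30 min, then crosslinked with 0.1% formaldehyde after washing, ligated by proximity, amplified and sequenced. For binding signal, each hexamer's read frequency for a factor is divided by its frequency for the tag-only sample.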
# ETV5 = ETV5 (Homo sapiens, UniProt P41161 1-510); conditions: protein: recombinant; tags: N-terminal GST; dsDNA, one strand shown
# Chain of ETV5 (P41161 whole entry): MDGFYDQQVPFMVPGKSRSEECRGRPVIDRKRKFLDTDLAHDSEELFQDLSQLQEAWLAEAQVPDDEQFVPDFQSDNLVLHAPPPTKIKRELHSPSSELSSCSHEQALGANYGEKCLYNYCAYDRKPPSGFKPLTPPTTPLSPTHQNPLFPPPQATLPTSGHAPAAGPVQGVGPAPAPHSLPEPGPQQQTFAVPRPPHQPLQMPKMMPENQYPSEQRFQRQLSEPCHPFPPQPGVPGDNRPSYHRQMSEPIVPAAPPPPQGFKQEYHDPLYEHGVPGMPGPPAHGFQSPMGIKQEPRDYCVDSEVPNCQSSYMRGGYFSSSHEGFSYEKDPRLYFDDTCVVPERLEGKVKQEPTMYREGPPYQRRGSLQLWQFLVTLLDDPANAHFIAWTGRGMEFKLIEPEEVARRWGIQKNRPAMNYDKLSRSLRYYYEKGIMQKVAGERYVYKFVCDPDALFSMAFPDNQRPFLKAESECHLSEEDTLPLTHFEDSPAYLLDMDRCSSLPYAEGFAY
# Procedure, shortened: as §1
# HSF1 = HSF1 (Homo sapiens, UniProt Q00613 1-529); conditions: protein: recombinant; tags: N-terminal GST; chain copies: 3; dsDNA, one strand shown
# Chain of HSF1 (Q00613 whole entry): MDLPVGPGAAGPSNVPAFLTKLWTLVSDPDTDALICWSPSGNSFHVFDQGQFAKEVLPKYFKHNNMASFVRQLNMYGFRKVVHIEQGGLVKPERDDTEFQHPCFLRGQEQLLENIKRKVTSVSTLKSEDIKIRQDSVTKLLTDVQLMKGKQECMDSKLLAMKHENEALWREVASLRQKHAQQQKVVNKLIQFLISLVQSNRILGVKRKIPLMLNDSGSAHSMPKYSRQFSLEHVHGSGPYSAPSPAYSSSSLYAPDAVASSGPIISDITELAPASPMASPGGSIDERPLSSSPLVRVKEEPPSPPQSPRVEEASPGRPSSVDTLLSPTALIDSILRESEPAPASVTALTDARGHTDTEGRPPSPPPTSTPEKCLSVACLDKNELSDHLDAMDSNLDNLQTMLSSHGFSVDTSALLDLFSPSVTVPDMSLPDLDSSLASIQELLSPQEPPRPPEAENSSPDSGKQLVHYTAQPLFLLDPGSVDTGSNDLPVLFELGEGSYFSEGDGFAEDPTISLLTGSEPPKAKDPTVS
# Procedure, shortened: as §1
# SPIC = target: T2, SPIC (Homo sapiens, UniProt Q8N5J4 1-248); conditions: protein: recombinant; tags: N-terminal GST; dsDNA, one strand shown
# T2 sequence: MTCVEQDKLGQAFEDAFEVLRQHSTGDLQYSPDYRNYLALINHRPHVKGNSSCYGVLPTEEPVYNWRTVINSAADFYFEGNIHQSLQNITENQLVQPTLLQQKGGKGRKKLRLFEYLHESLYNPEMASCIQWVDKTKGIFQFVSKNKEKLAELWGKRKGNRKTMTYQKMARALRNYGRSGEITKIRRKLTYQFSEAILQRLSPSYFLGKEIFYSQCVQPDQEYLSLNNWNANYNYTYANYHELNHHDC
# Procedure, shortened: as §1
# ELF4 = ELF4 (Homo sapiens, UniProt Q99607 1-663); conditions: protein: recombinant; tags: N-terminal GST; dsDNA, one strand shown
# Chain of ELF4 (Q99607 whole entry): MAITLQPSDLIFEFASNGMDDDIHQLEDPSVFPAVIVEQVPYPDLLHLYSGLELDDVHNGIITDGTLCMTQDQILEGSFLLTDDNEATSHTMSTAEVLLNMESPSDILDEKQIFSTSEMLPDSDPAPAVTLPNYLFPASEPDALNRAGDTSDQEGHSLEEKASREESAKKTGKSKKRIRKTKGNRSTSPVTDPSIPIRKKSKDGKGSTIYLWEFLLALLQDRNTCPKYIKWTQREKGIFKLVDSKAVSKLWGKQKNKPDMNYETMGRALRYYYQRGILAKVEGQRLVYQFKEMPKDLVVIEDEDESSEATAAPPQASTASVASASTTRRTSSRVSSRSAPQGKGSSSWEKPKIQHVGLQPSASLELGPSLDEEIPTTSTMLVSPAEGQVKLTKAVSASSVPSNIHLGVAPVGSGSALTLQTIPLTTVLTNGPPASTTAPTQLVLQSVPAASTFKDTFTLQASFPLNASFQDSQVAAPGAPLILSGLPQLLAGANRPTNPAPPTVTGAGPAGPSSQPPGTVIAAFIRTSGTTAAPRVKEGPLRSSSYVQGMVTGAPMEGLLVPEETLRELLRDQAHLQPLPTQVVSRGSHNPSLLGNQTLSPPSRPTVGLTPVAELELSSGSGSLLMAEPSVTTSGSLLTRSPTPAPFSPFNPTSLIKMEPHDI
# Procedure, shortened: as §1
# ELK4 = target: T3, ELK4 (Homo sapiens, UniProt P28324-2 1-405); conditions: protein: recombinant; tags: N-terminal GST; dsDNA, one strand shown
# T3 sequence: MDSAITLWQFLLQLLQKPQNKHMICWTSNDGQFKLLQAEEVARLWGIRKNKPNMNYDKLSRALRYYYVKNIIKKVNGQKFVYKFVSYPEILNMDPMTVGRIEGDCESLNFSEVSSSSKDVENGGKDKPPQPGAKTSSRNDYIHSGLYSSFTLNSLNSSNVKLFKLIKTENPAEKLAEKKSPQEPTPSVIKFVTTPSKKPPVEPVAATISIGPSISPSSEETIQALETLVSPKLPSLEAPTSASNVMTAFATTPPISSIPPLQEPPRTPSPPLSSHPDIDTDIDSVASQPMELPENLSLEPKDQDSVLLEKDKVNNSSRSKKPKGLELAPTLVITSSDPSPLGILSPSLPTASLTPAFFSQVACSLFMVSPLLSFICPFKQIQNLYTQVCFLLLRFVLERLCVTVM
# Procedure, shortened: as §1
# ETV2 = target: T4, ETV2 (Homo sapiens, UniProt O00321 1-342); conditions: protein: recombinant; tags: N-terminal GST; dsDNA, one strand shown
# T4 sequence: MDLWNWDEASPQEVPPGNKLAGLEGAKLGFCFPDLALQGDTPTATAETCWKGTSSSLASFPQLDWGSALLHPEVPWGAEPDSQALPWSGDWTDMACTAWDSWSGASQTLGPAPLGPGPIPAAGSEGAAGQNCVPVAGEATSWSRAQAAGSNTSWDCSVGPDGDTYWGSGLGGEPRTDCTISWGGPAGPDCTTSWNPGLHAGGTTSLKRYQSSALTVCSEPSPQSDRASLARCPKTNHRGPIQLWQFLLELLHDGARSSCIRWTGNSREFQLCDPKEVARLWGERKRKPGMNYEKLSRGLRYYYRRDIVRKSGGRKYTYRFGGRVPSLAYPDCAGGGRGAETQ
# Procedure, shortened: as §1
# ELF3 = target: T5, ELF3 (Homo sapiens, UniProt P78545 1-371); conditions: protein: recombinant; tags: N-terminal GST; dsDNA, one strand shown
# T5 sequence: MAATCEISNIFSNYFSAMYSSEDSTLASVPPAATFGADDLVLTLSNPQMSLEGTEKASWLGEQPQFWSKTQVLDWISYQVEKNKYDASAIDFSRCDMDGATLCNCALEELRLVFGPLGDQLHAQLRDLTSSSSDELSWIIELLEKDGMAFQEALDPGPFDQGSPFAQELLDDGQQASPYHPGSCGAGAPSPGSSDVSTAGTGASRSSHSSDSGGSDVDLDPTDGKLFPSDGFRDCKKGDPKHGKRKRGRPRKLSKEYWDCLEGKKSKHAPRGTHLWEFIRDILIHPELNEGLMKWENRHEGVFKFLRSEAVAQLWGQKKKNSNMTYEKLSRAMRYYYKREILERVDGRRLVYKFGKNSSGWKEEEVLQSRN
# Procedure, shortened: as §1
# CRX = CRX (Homo sapiens, UniProt O43186 1-299); conditions: protein: recombinant; tags: N-terminal GST; dsDNA, one strand shown
# Chain of CRX (O43186 whole entry): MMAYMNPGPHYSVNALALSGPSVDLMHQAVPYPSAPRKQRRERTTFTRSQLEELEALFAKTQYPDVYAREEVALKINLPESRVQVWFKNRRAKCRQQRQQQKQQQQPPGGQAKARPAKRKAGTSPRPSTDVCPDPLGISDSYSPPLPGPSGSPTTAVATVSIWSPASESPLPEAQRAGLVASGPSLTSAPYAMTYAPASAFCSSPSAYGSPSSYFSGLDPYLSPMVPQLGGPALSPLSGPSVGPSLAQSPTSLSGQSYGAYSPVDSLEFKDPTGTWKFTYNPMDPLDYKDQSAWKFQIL
# Procedure, shortened: as §1
# ETV1 = ETV1 (Homo sapiens, UniProt P50549 1-477); conditions: protein: recombinant; tags: N-terminal GST; dsDNA, one strand shown
# Chain of ETV1 (P50549 whole entry): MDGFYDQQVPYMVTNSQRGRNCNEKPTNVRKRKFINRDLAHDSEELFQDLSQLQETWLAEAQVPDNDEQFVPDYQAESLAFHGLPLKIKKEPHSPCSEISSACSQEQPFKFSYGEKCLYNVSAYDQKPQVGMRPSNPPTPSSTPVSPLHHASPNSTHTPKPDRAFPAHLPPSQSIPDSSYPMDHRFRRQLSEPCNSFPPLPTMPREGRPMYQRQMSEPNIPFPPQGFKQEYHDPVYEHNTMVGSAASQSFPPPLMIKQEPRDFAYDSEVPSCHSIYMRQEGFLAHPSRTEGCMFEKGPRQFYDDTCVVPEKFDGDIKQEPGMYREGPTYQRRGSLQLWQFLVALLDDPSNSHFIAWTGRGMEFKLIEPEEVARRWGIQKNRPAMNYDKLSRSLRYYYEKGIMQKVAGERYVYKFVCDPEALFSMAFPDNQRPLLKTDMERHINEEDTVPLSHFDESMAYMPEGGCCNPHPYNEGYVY
# Procedure, shortened: as §1
# ERF = target: T6, ERF (Homo sapiens, UniProt P50548 1-548); conditions: protein: recombinant; tags: N-terminal GST; dsDNA, one strand shown
# T6 sequence: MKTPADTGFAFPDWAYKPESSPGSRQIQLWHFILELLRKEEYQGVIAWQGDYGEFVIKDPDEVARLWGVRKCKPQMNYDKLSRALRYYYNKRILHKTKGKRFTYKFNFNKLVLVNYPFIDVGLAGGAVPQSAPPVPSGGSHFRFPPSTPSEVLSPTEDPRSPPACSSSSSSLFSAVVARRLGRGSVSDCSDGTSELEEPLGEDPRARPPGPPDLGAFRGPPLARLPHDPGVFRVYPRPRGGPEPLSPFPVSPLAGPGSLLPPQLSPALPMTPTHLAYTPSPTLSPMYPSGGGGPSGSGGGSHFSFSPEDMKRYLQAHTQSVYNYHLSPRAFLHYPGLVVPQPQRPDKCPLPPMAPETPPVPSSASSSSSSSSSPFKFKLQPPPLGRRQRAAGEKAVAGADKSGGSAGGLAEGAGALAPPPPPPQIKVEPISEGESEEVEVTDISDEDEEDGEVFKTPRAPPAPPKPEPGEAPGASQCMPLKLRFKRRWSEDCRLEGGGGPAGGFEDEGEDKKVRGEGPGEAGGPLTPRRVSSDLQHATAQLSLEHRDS
# Procedure, shortened: as §1
# ETV3L = target: T7, ETV3L (Homo sapiens, UniProt Q6ZN32 1-361); conditions: protein: recombinant; tags: N-terminal GST; dsDNA, one strand shown
# T7 sequence: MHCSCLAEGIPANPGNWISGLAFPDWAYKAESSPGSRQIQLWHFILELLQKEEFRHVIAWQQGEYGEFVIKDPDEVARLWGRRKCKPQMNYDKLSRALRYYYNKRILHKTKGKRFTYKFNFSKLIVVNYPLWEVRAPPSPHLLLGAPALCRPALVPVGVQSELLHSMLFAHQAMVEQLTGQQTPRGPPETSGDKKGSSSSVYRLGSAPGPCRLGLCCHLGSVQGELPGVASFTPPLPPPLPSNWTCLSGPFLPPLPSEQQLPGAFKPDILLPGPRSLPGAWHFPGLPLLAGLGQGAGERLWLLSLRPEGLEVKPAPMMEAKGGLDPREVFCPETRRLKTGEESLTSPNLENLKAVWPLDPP
# Procedure, shortened: as §1
# ETS2 = target: T8, ETS2 (Homo sapiens, UniProt P15036 1-469); conditions: protein: recombinant; tags: N-terminal GST; dsDNA, one strand shown
# T8 sequence: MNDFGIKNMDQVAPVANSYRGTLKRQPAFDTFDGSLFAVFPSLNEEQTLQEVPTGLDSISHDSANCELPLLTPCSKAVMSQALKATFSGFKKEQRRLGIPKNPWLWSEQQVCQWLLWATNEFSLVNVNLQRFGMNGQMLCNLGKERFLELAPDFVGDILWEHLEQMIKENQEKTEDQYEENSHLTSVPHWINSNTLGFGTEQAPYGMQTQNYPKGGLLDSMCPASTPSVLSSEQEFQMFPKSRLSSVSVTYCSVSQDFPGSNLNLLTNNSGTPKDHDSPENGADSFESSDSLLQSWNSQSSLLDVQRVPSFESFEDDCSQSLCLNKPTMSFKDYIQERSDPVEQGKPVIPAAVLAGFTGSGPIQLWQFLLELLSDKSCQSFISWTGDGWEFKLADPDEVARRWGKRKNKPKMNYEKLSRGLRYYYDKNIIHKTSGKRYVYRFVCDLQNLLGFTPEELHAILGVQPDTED
# Procedure, shortened: as §1
# SPDEF = target: T9, SPDEF (Homo sapiens, UniProt O95238 1-335); conditions: protein: recombinant; tags: N-terminal GST; dsDNA, one strand shown
# T9 sequence: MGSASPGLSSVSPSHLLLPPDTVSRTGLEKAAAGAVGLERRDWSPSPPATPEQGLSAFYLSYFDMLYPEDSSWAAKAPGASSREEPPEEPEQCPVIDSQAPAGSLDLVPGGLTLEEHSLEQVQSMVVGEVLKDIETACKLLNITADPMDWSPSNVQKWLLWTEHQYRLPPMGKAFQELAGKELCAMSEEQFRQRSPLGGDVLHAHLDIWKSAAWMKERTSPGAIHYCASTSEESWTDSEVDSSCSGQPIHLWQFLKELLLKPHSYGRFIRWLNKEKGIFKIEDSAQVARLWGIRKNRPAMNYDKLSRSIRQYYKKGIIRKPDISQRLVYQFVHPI
# Procedure, shortened: as §1
# ETV7 = target: T10, ETV7 (Homo sapiens, UniProt Q9Y603 1-341); conditions: protein: recombinant; tags: N-terminal GST; dsDNA, one strand shown
# T10 sequence: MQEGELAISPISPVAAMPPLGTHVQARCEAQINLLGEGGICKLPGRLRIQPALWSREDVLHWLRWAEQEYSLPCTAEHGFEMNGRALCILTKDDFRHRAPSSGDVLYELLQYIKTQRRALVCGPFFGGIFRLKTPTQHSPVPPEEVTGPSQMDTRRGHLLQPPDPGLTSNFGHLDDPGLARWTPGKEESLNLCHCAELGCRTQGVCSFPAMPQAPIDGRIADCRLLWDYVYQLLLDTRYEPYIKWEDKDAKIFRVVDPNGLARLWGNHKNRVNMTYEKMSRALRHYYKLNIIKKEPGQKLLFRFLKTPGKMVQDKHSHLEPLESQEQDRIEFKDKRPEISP
# Procedure, shortened: as §1
# ELF5 = target: T11, ELF5 (Homo sapiens, UniProt Q9UKW6-2 1-255); conditions: protein: recombinant; tags: N-terminal GST; dsDNA, one strand shown
# T11 sequence: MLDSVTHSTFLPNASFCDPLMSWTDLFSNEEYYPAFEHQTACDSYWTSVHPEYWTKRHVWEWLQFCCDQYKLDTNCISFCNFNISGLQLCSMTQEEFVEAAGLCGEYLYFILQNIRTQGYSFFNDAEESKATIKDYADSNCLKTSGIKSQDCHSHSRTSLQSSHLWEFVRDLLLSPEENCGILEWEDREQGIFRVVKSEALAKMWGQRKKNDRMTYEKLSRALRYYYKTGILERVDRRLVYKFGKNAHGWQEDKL
# Procedure, shortened: as §1
# ETV3 = target: T12, ETV3 (Homo sapiens, UniProt P41162-2 1-143); conditions: protein: recombinant; tags: N-terminal GST; dsDNA, one strand shown
# T12 sequence: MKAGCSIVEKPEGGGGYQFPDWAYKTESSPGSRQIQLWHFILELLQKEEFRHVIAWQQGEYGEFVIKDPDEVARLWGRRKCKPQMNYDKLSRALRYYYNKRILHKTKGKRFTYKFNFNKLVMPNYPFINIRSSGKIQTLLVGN
# Procedure, shortened: as §1
# ETV6 = ETV6 (Homo sapiens, UniProt P41212 1-452); conditions: protein: recombinant; tags: N-terminal GST; dsDNA, one strand shown
# Chain of ETV6 (P41212 whole entry): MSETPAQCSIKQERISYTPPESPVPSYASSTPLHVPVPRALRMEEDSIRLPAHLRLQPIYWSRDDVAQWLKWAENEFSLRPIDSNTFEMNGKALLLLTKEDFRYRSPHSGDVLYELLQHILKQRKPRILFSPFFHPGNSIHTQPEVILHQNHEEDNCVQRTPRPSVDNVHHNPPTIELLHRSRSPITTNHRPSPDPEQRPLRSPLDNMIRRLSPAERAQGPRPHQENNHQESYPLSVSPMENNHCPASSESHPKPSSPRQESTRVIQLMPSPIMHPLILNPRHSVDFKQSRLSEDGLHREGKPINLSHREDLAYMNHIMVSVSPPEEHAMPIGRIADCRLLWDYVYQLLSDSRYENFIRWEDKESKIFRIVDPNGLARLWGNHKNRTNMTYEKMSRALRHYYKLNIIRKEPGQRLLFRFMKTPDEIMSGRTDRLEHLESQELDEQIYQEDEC
# Procedure, shortened: as §1
sequence,measurement,setting,value
GCATTT,binding signal,FEV,"1.57 fold enrichment (6-mer frequency, TF over GST control)"
same,binding signal,ETV5,"1.38 fold enrichment (6-mer frequency, TF over GST control)"
same,binding signal,HSF1,"1.15 fold enrichment (6-mer frequency, TF over GST control)"
same,binding signal,SPIC,"1.37 fold enrichment (6-mer frequency, TF over GST control)"
same,binding signal,ELF4,"1.4 fold enrichment (6-mer frequency, TF over GST control)"
same,binding signal,ELK4,"1.27 fold enrichment (6-mer frequency, TF over GST control)"
same,binding signal,ETV2,"1.25 fold enrichment (6-mer frequency, TF over GST control)"
same,binding signal,ELF3,"1.33 fold enrichment (6-mer frequency, TF over GST control)"
same,binding signal,CRX,"1.16 fold enrichment (6-mer frequency, TF over GST control)"
same,binding signal,ETV1,"1.37 fold enrichment (6-mer frequency, TF over GST control)"
same,binding signal,ERF,"1.31 fold enrichment (6-mer frequency, TF over GST control)"
same,binding signal,ETV3L,"1.35 fold enrichment (6-mer frequency, TF over GST control)"
same,binding signal,ETS2,"1.34 fold enrichment (6-mer frequency, TF over GST control)"
same,binding signal,SPDEF,"1.36 fold enrichment (6-mer frequency, TF over GST control)"
same,binding signal,ETV7,"1.31 fold enrichment (6-mer frequency, TF over GST control)"
same,binding signal,ELF5,"1.4 fold enrichment (6-mer frequency, TF over GST control)"
same,binding signal,ETV3,"1.36 fold enrichment (6-mer frequency, TF over GST control)"
same,binding signal,ETV6,"1.39 fold enrichment (6-mer frequency, TF over GST control)"

# — publication PMC7862700, “An all-to-all approach to the identification of sequence-specific readers for epigenetic DNA modifications on cytosine”
